The values below come from PubChem BioAssay (NCATS).

Several values for one entry are separate records, joined by “and”; a condition that tells them apart may be missing. Equal values may be shown once. Unmarked numbers belong to inactive results. Records with an inconclusive call do not appear. Activity calls are given as the source filed them. Unless noted, calls follow the shape of the dose curve; as a rule, active = well fitted curve in the direction sought with a large enough effect; inconclusive = small, poorly fitted or top-dose-only effect, or another doubt; inactive = no such curve, though single readings can be large; an effect the other way counts as inactive or inconclusive.

In one assay the test system is C33A. The assay is described as follows: Primary qHTS to identify gynecologic anti-cancer compounds using libraries of approved drugs and bioactive compounds (AID 1345084). Also: nearly all actives have a fitted effect of over 55% in size. Also: potency is read from the fitted curve at half-maximal effect. The settings on record: Gynecologic cancer cell panel viability, ATPlite luminescence, 48 h; series mostly up to 57.5 µM. An outline of the steps:
(§1)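 Cytotoxicity screen measuring ATP content by luciferase luminescence. Each compound is applied at five concentrations for 48 h at 37 C with 5% CO2.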
In general terms: qHTS replaces the single test concentration by a dilution series.

Another assay relates to CASKI. The description is as above. The settings on record: Gynecologic cancer cell panel viability, ATPlite luminescence, 48 h; series mostly up to 57.5 µM. An outline of the steps:
as §1
(In general: In ATP-based viability assays light output follows the ATP content of the culture.)

For a further assay, the system named is Es-2. Described as above. The settings on record: Gynecologic cancer cell panel viability, ATPlite luminescence, 48 h; series mostly up to 57.5 µM. An outline of the steps: as §1
The subject of a further assay is HeLa. The description is as above. The settings on record: Gynecologic cancer cell panel viability, ATPlite luminescence, 48 h; series mostly up to 57.5 µM. An outline of the steps: as §1
For another assay, the system named is Hek293T. The description is as above. As to conditions: Gynecologic cancer cell panel viability, ATPlite luminescence, 48 h, control line for the selectivity index; series mostly up to 57.5 µM. An outline of the steps:
as §1

The test system of another assay is JEG-3. The description is as above. As to conditions: Gynecologic cancer cell panel viability, ATPlite luminescence, 48 h; series mostly up to 57.5 µM. An outline of the steps:
as §1

A further assay relates to OV90. Described as above. The settings on record: Gynecologic cancer cell panel viability, ATPlite luminescence, 48 h; series mostly up to 57.5 µM. An outline of the steps: as §1
Another assay has as its system PA-1. Described as above. The settings on record: Gynecologic cancer cell panel viability, ATPlite luminescence, 48 h; series mostly up to 57.5 µM. An outline of the steps:
as §1

For a further assay, the system named is SKOV3. The assay is described as above. As to conditions: Gynecologic cancer cell panel viability, ATPlite luminescence, 48 h; series mostly up to 57.5 µM. An outline of the steps:
as §1

Another assay deals with Tov-21-G. The description is as above. As to conditions: Gynecologic cancer cell panel viability, ATPlite luminescence, 48 h; series mostly up to 57.5 µM. An outline of the steps: as §1
Another assay concerns Tov112D. The description is as above. As to conditions: Gynecologic cancer cell panel viability, ATPlite luminescence, 48 h; series mostly up to 57.5 µM. An outline of the steps: as §1
A short description of assay [1]: Drug repurposing screens with cells derived from glioblastoma tumor samples (AID 1345199). Also: nearly all actives have a fitted effect of over 40% in size. Also: potency is read from the fitted curve at half-maximal effect. As to activity, negative = cell killing: % is scaled to controls: 0 for no effect and ±100 for the full control effect. As to conditions: GBM patient neurospheres viability, ATP luminescence, 48 h. An outline of the steps: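 Four patient lines of CD133+ GBM neurospheres were screened at several concentrations; hits were retested in those lines plus three slower-growing GBM lines, using 48-hour treatment and ATP-based viability.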

The nature of assay [2]: qHTS assay to identify inhibitors of the type 1 interferon - major histocompatibility complex class I in skeletal muscle: Counter screen cell viability and HiBit confirmation (AID 1347412). Also: potency is read from the fitted curve at half-maximal effect. As to activity change, negative = inhibition: % is scaled to controls: 0 for no effect and ±100 for the full control effect. As to all read-outs here: nearly all actives have a fitted effect of over 60% in size. As to conditions: iHSKM muscle cells + IFN-b, HiBiT or CellTiter-Glo, 24 h; for Potency: HiBiT; for activity change, negative = inhibition: Viability, at 45.9 µM (top of the series). An outline of the steps:
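Luminescence read-out: Nano-Glo HiBiT lytic signal from C-terminally HiBiT-tagged HLA-B in CRISPR-edited human myoblasts, plus CellTiter Glo ATP as viability counter screen. IFN-beta 4.0 ng/ml; 24 hrs treatment at 37 C, 5% CO2.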

Assay [3] concerns the target Nuclear receptor subfamily 1 group I member 2 (Rattus norvegicus) (UniProt Q9R1A7). Kind of assay: qHTS assay for small molecule activators of the rat pregnane X receptor (rPXR) signaling pathway (AID 651751; call rule not given here; also: 0% is about no effect). As to conditions: rPXR reporter cells, luciferase (One-Glo), 24 h.
Assay [4] in a line: qHTS assay for small molecule activators of the human pregnane X receptor (PXR) signaling pathway (AID 720659; call rule not given here; also: 0% is about no effect).

Sequence of Nuclear receptor subfamily 1 group I member 2 (Rattus norvegicus) (Q9R1A7 whole entry, looked up): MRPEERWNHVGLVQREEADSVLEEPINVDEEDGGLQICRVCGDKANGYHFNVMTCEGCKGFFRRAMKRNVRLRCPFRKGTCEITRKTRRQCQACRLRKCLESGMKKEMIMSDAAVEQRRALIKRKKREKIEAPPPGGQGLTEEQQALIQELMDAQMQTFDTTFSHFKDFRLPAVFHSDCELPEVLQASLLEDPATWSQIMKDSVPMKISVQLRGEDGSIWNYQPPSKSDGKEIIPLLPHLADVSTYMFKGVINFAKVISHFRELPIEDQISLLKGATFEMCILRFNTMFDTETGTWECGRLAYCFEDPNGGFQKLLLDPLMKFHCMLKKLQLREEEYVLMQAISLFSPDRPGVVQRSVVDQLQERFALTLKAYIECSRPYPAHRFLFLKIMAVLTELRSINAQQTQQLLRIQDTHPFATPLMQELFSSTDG

`Cc1ccccc1C(C(=O)NC1CCCCC1)N(C(=O)Cn1ccnc1C)c1cccc(F)c1` (stereo not given): the Potency result in the assay on C33A, with CASKI, with Es-2, in the assay on HeLa, in the assay on Hek293T and with JEG-3 was “inactive” each time. The Potency result with OV90, in the assay with PA-1, in the assay on SKOV3, with Tov-21-G and in the assay on Tov112D was “inactive” each time.
For the compound `CCN(CC)CCOC(=O)c1ccc(N)cc1`, the Potency entry in the assay on C33A, with CASKI, in the assay with Es-2, with HeLa, in the assay with Hek293T and in the assay on JEG-3 was “inactive” each time. For the same compound, the Potency entry in the assay on OV90, in the assay with PA-1, in the assay with SKOV3, in the assay on Tov-21-G and in the assay on Tov112D was “inactive” throughout. The activity, negative = cell killing in [1] (at 20 µM (top of the series), tumour line C) is 5.7%; in [1] (at 21.2 µM (top of the series), tumour line B) it was -3.94%; in assay [1] (at 21.2 µM (top of the series), tumour line D), 2%; in assay [1] (at 21.3 µM (top of the series), tumour line A) it was -17.4%.
As to `COc1cc(Nc2ncc(F)c(Nc3ccc4c(n3)NC(=O)C(C)(C)O4)n2)cc(OC)c1OC`, the Potency result in the assay on C33A, in the assay on Es-2, with Hek293T and in the assay with JEG-3 was “inactive” each time. In addition, the Potency in the assay with CASKI is 11.2 µM (active); in the assay with HeLa it was 31.6 µM (active); in the assay on SKOV3, 15.8 µM (active); in assay [2] it was 1.25 µM (active). For the same compound, the activity change, negative = inhibition in assay [2] is -9.37%.
Regarding `O=C(O)c1ccccc1C(=O)Nc1ccc(-c2ccccc2)cc1`, the Potency entry with C33A was “inactive”. Also, the Potency in the assay with SKOV3 was 25.1 µM (active); in assay [2] it was 14 µM (active). Further, the activity change, negative = inhibition in assay [2] is -4.23%.
Take `Cc1nc(N)sc1-c1ccnc(Nc2ccc(N3CCOCC3)cc2)n1`: the Potency was 10 µM (active) in the assay on Es-2; 2.51 µM (active) in the assay with HeLa; 15.8 µM (active) with OV90; 8.91 µM (active) in the assay on PA-1; 8.91 µM (active) in the assay on SKOV3; 14.1 µM (active) in the assay on Tov-21-G. Besides, the Potency was 12.6 µM (active) in the assay on Tov112D and 5.57 µM (active) in assay [2].
On to `CC1(C)CCC(CN2CCN(c3ccc(C(=O)NS(=O)(=O)c4ccc(NCC5CCOCC5)c([N+](=O)[O-])c4)c(Oc4cnc5[nH]ccc5c4)c3)CC2)=C(c2ccc(Cl)cc2)C1`, for which the Potency result in the assay with C33A, with CASKI, with Es-2, in the assay on HeLa, in the assay on Hek293T and with OV90 was “inactive” in each case. The Potency entry with PA-1, with SKOV3, in the assay on Tov-21-G and in the assay on Tov112D was “inactive” in each case.
Regarding `CN[C@@H](C)C(=O)N[C@H]1CN(C(=O)CC(C)C)CC[C@H]2CC[C@@H](C(=O)NC(c3ccccc3)c3ccccc3)N2C1=O`, the Potency result in the assay with C33A, in the assay on Es-2, with Hek293T, in the assay on JEG-3 and with OV90 was “inactive” throughout. The Potency in the assay with SKOV3 was 7.94 µM (active); in the assay with Tov-21-G, 5.62 µM (active).
For the compound `CC(C)OC(=O)C(C)(C)Oc1ccc(C(=O)c2ccc(Cl)cc2)cc1`, the Potency entry in the assay with C33A, in the assay with CASKI, in the assay with HeLa, in the assay with JEG-3, in the assay on OV90 and in the assay with PA-1 was “inactive” in each case. For the same compound, the Potency result in the assay on SKOV3, in the assay with Tov-21-G and in the assay on Tov112D was “inactive” throughout. Moreover, the activity, negative = cell killing in assay [1] (at 45.9 µM (top of the series), tumour line B) is -21.9%. For the same compound, in assay [1] (tumour line A), the Potency is 11.2 µM (active). In assay [3], the max response is -0.28%.
`COc1cc(N2CCC(N3CCN(C)CC3)CC2)ccc1Nc1ncc(Cl)c(Nc2ccccc2S(=O)(=O)C(C)C)n1`: the Potency in the assay on CASKI is 7.94 µM (active); in the assay on HeLa it was 3.16 µM (active); in the assay on PA-1, 10 µM (active); with Tov-21-G, 7.08 µM (active); in assay [2] it was 17.6 µM (active). Also, the Potency result with JEG-3 was “inactive”.
`O=C(CCCCCCC(=O)Nc1ccccc1)NO`: the Potency was 6.31 µM (active) and 14.1 µM (active) with C33A; 7.08 µM (active) and 12.6 µM (active) in the assay with Es-2; 8.91 µM (active) and 10 µM (active) in the assay with HeLa; 3.98 µM (active) and 8.91 µM (active) with JEG-3; 3.16 µM (active) and 12.6 µM (active) with SKOV3; 11.2 µM (active) and 5.01 µM (active) in the assay on Tov-21-G. Moreover, the Potency with Tov112D was 7.08 µM (active) and 11.2 µM (active); in [2], 3.52 µM (active). Moreover, the activity change, negative = inhibition in assay [2] is 2.12%.
Take `CC(=O)Nc1ccc([C@H](C)C(=O)Nc2ncc(C(C)C)s2)cc1`: the Potency is 20 µM (active) with C33A; 14.1 µM (active) in the assay on Es-2; 15.8 µM (active) in the assay with Hek293T; 22.4 µM (active) in the assay with PA-1; 2.49 µM (active) in assay [2]. Further, the Potency result in the assay on JEG-3 and with SKOV3 was “inactive” each time. The activity change, negative = inhibition in assay [2] is -0.582%.
In the case of `CC1=C(/C=C/C(C)=C/C=C/C(C)=C/C(=O)Nc2ccc(O)cc2)C(C)(C)CCC1`, the Potency in the assay on C33A was 7.94 µM (active); in the assay with Hek293T, 20 µM (active); in the assay on OV90, 31.6 µM (active); in the assay on PA-1, 4.47 µM (active); in the assay with Tov-21-G it was 20 µM (active). Moreover, the outcome in [4] was inactive.
